# Measured values reported in PubChem BioAssay (NCATS).
# Key:
# [1] = qHTS profiling of the MIPE4 collection as inhibitors of Plasmodium falciparum (3D7) proliferation (AID 743344);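 note: scaled between DMSO vehicle wells and 0.29 µM artemisinin as full inhibition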; details: P. falciparum 3D7 in erythrocytes, SYBR Green DNA fluorescence, 72 h; at 28.5 µM unless noted
# Procedure, shortened: (§1)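 Parasite DNA was quantified by SYBR Green I fluorescence (ex 485, em 535 nm) after overnight lysis in saponin/Triton buffer at room temperature. Cultures at 0.3% parasitemia and 2.5% hematocrit were first exposed to compound for 72 h at 37 C; signals were normalised to artemisinin (0.29 uM) and vehicle wells.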
# [2] = qHTS profiling of the MIPE4 collection as inhibitors of Plasmodium falciparum (DD2) proliferation (AID 743345); details: P. falciparum Dd2 in erythrocytes, SYBR Green DNA, 72 h; at 28.5 µM unless noted
# Procedure, shortened: as §1
# [3] = qHTS profiling of the MIPE4 collection as inhibitors of Plasmodium falciparum (DD2) proliferation (Rep 2) (AID 743346); details: P. falciparum Dd2 in erythrocytes, SYBR Green DNA, 72 h; at 28.5 µM unless noted
# Procedure, shortened: as §1
Structure (SMILES),"parasite growth, % of DMSO control [1] [%]","parasite growth remaining, % of DMSO control (lower = more inhibition) [2] [%]","parasite growth, % of control (lower = inhibition) [3] [%]"
NC(=O)Nc1cc(-c2ccc(CN3CCOCC3)cc2)sc1C(N)=O,27.3,46.5,33
Cc1cnc(NC(=O)Nc2cc(Br)c(C)cc2OC[C@@H]2CNCCO2)cn1,5.93,7.73,8.58
NC(=O)Nc1sc(-c2ccc(F)cc2)cc1C(N)=O,6.58,8.68,9.96
O=C1NCCc2[nH]c(-c3ccncc3)cc21,23.6,39,17.3
c1cc(N[C@@H]2CCNC2)nc(-c2cnc3ccc(-c4cn[nH]c4)cn23)c1,5.24,8.57,9.64
O=c1c(O)c(-c2ccc(O)c(O)c2)oc2cc(O)ccc12,5.73,8.33,14.7
CC(=O)O[C@H]1C[C@@H]2CC[C@H]3[C@H]4C[C@H]([N+]5(C)CCCCC5)[C@@H](OC(C)=O)[C@@]4(C)CC[C@@H]3[C@@]2(C)C[C@H]1N1CCCCC1,40.5,64,37.1
Nc1nc(=O)n([C@H]2C[C@H](O)[C@@H](CO)O2)cc1F,99.5,95.7,85.7
COc1cc2ncnc(Nc3cccc(Br)c3)c2cc1OC,8.2,37.1,48.9
C[C@H](CCC(=O)O)[C@H]1CCC2C3C[C@H](O)[C@@H]4C[C@H](O)CC[C@]4(C)C3CC[C@@]21C (stereo partly specified),79.8,102,88.7
N#CNC(=NCCCCCCOc1ccc(Cl)cc1)Nc1ccncc1,12.1,35.9,28
O=C(Nc1cccc(Nc2ncc(Br)c(NCCc3cnc[nH]3)n2)c1)N1CCCC1,7.42,13.6,17.4
CNC(=O)c1cccc(-c2ccc3c(N4CCOC[C@H]4C)nc(N4CCOC[C@H]4C)nc3n2)c1,8.56,17.5,9.01
CC[C@H]1OC(=O)[C@H](C)[C@@H](O[C@H]2C[C@@](C)(OC)[C@@H](O)[C@H](C)O2)[C@H](C)[C@@H](O[C@@H]2O[C@H](C)C[C@H](N(C)C)[C@@H]2O)[C@](C)(OC)C[C@@H](C)C(=O)[C@H](C)[C@@H](O)[C@]1(C)O,46.8,44.2,66.9
CC(=O)NCC(=O)N1[C@H]2CC[C@H]1c1cc(Nc3ncc(C(F)(F)F)c(NC4CCC4)n3)ccc12,8.18,15.3,12.7
COC1=C(OC)C(=O)C(CC=C(C)CCC=C(C)CCC=C(C)CCC=C(C)CCC=C(C)CCC=C(C)CCC=C(C)CCC=C(C)CCC=C(C)CCC=C(C)C)=C(C)C1=O,94.3,46.1,131
C[C@H]1[C@@H](OC(=O)CCC(=O)O)O[C@@H]2O[C@@]3(C)CC[C@@H]4[C@H](C)CC[C@@H]1[C@@]24OO3,21.4,7.38,10.6
COc1cccc2c1C(=O)c1c(O)c3c(c(O)c1C2=O)C[C@@](O)(C(=O)CO)C[C@@H]3O[C@H]1C[C@H](N)[C@@H](O)[C@H](C)O1,3.7,4.88,4.28
CN1CCc2c(c3ccccc3n2Cc2ccc(C(=O)NO)cc2)C1,5.11,12.1,15.2
Cc1cc(Nc2ncc3c(n2)N(C)C(=O)N(c2cc(NC(=O)c4cccc(C(F)(F)F)c4)ccc2C)C3)n(C)n1,7.35,15.8,15.8
c1cncc(CN2CCC(n3ncc4c(N5CCOCC5)nc(-c5ccc6[nH]ccc6c5)nc43)CC2)c1,4.76,6.76,18.3
NC(=O)N1CCC(CC(=O)N2CCC([C@H]3c4ncc(Br)cc4CCc4cc(Cl)cc(Br)c43)CC2)CC1,5.47,10.6,13.1
Cn1cc(C2=C(c3c4n(c5ccccc35)CCC(CN)C4)C(=O)NC2=O)c2ccccc21 (stereo unspecified),3.66,5.71,11
CNC(=O)c1ccc(Nc2cc(Nc3ccccc3S(=O)(=O)C(C)C)c3cc[nH]c3n2)nc1,4.82,11.9,12.7
Oc1cc2c(cc1O)C1c3ccc(O)c(O)c3OCC1(O)C2 (stereo unspecified),13,106,15.2
COc1cc(N2CCC(C(N)=O)CC2)ccc1Nc1nc(N)c(Cl)c(Nc2ccccc2S(=O)(=O)C(C)C)n1,38.7,37.8,35.9
C=C(C)[C@@H]1CC[C@]2(C)CC[C@]3(C)[C@H](CC[C@@H]4[C@@]5(C)CC[C@H](O)C(C)(C)[C@H]5CC[C@]43C)[C@@H]12,44.1,92,73.8
